Activity calls are given as the source filed them. Rule for the calls: active = hit-call score of the fitted dose curve at least 0.9, where 1 is the maximum; inactive = score below 0.9.
assay: CCTE_Harrill_HTTr_Apoptosis_MCF7: CCTE's 6-hour Apoptosis Assessment for the High-Throughput Transcriptomics (HTTr) Platform, in MCF-7 cells cultured in DMEM + 10% fetal bovine serum, Harrill Lab (AID 2284011)
From the text: This is a cell-based assay that evaluates apoptosis using high content imaging to evaluate activation of caspase-3/7 using the CellEvent Caspase 3/7 Green detection reagent in 384-well format.One of seven assay components measured from the CCTE_Harrill_HTTr_Apoptosis assay. This was part of a full screening experiment. This is a cell-based assay that evaluates apoptosis in MCF-7 cells cultured in DMEM + 10% fetal bovine serum. High content imaging is used to evaluate activation of caspase-3/7 using the CellEvent Caspase 3/7 Green detection reagent. Measurements are taken at 6 hours after chemical dosing in 384-well format.The assay component endpoint CCTE_Harrill_HTTr_Apoptosis_MCF7 was analyzed with bidirectional fitting relation to DMSO as the negative control and baseline of activity. Using a type of viability reporter, gain-of-signal activity can be used to evaluate activation of caspase-3/7 using the CellEvent Caspase 3/7 Green detection reagent to understand changes in apoptosis. To generalize the intended target to other relatable targets, this assay endpoint is annotated to cell cycle, where the subfamily is apoptosis.
Chemicals were tested in MCF7 cells in an eight point dilution series with a six hour exposure duration.

| Compound | outcome | AC50 |
| --- | --- | --- |
| Cc1ccc2ncccc2c1 | inactive |  |
| CCc1c(C(=O)NN2CCCCC2)nn(-c2ccc(Cl)cc2Cl)c1-c1ccc(Br)cc1 | inactive |  |
| CCCCCCCCCCCCCCCCCC(=O)O | inactive |  |
| O=C(O)Cc1ccccc1Nc1c(Cl)cccc1Cl | inactive |  |
| O=C(N[C@@H](Cc1ccccc1)[C@@H](O)C(=O)N1C[C@@H](O)[C@@H](O)C1)c1cc2cc(Cl)ccc2[nH]1 | inactive |  |
| Oc1ccc2ccccc2c1N=Nc1ccccc1 | inactive |  |
| C[Si]1(C)O[Si](C)(C)O[Si](C)(C)O[Si](C)(C)O1 | inactive |  |
| CCOC(=O)C(C)(C)Oc1ccc(Cl)cc1 | inactive |  |
| CCCCOC(=O)CCCCCCCCC(=O)OCCCC | inactive |  |
| CCCCN(CCCC)CCCC | inactive |  |
| Cc1nc(C)nc(N2C[C@@H](C)N(c3ccnc([C@@H](C)O)n3)[C@@H](C)C2)n1 | inactive |  |
| CC1=C(/C=C/C(C)=C/C=C/C(C)=C/CO)C(C)(C)CCC1 | inactive |  |
| CCCCc1ccc2c(n1)[C@@H](c1ccc(OC)cc1C[C@H](C)C(=O)O)[C@H](C(=O)O)[C@H]2c1ccc2c(c1)OCO2 | inactive |  |
| CCCc1cc(=O)[nH]c(=S)[nH]1 | inactive |  |
| CC(C)c1ccc(C(=O)N=C(N)N)cc1S(C)(=O)=O | inactive |  |
| CCCCCCOCCO | inactive |  |
| NC(=O)Cn1c(=O)cc(CCN2CCN(c3nccc4sccc34)CC2)c2ccc(F)cc21 | inactive |  |
| CCCCCC(=O)O | inactive |  |
| CCCCCCCCCCCCCCCC | inactive |  |
| COc1cccc2c1C(=O)c1c(O)c3c(c(O)c1C2=O)C[C@@](O)(C(=O)CO)C[C@@H]3O[C@H]1C[C@H](N)[C@H](O)[C@H](C)O1 |  | 90.8 µM (active) |

| Compound | outcome | AC50 |
| --- | --- | --- |
| CNCc1cc(F)ccc1Oc1ccc(Cl)c(Cl)c1 | inactive |  |
| COc1cc(-c2nc(NC(=O)c3cc4cc(C)cc(C)c4n3CC(=O)O)sc2CCC2CCCCC2)c(OC)cc1Cl | inactive |  |
| COc1cc(/C=C/C(=O)CC(=O)/C=C/c2ccc(O)c(OC)c2)ccc1O | inactive |  |
| COc1cc(C=O)ccc1O | inactive |  |
| CC(=O)OC/C=C(\C)CCC=C(C)C | inactive |  |
| Cc1cccc(C)c1O | inactive |  |
| Clc1cc(Cl)c(Cl)cc1Cl | inactive |  |
| CCCCCCCCCCCC(=O)OC | inactive |  |
| CC(=O)C(C)=CC1C(C)=CCCC1(C)C (stereo not given) | inactive |  |
| COC(=O)c1ccc(O)cc1 | inactive |  |
| Cc1oc(-c2ccccc2)nc1CCOc1cccc2c1ccn2CCC(=O)O | inactive |  |
| O=C(O)CCCCC(=O)O | inactive |  |
| CCCCCCCCCCO | inactive |  |
| CC1(C)CC(N=C=O)CC(C)(CN=C=O)C1 (stereo not given) | inactive |  |
| O=[N+]([O-])C(CO)(CO)CO | inactive |  |
| Cc1ccc(C)c(C)c1 | inactive |  |
| CCOc1ccc2c(c1)C(C)=CC(C)(C)N2 | inactive |  |
| CCCCCCCCCCC | inactive |  |
| Cc1ccc(C(C)C)c(O)c1 | inactive |  |
| CN[C@H]1CC[C@@H](c2ccc(Cl)c(Cl)c2)c2ccc(S(N)(=O)=O)cc21 | inactive |  |

Reference: PubChem BioAssay (EPA / NIEHS)
